From PubChem BioAssay (NCI)
Compounds without any hit were thinned out: in the full panel of roughly 83,000, 20% have a hit.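 The endpoint reported here, percent growth, reads 100 for growth as untreated, 0 for no net growth and -100 for all cells dead.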 Unmarked numbers belong to inactive results. The source made the active and inactive calls. The calls were made as follows: active = growth percent below 10; inactive = the rest.

Legend:
Assay in all cases: NCI-60 one-dose screen, 48 h (100 = growth as untreated, 0 = no growth, -100 = all killed)
Conditions in all cases: 10 µM unless noted
HCT-15 colon = test system: HCT-15 colon
HT29 colon = test system: HT29 colon
SNB-75 CNS = test system: SNB-75 CNS
SNB-19 CNS = test system: SNB-19 CNS
U251 CNS = test system: U251 CNS
PC-3 prostate = test system: PC-3 prostate
SK-MEL-5 melanoma = test system: SK-MEL-5 melanoma
UACC-62 melanoma = test system: UACC-62 melanoma
LOX IMVI melanoma = test system: LOX IMVI melanoma
SK-MEL-28 melanoma = test system: SK-MEL-28 melanoma
SK-MEL-2 melanoma = test system: SK-MEL-2 melanoma
EKVX NSCLC = test system: EKVX NSCLC
SN12C renal = test system: SN12C renal
UO-31 renal = test system: UO-31 renal
TK-10 renal = test system: TK-10 renal
ACHN renal = test system: ACHN renal
CAKI-1 renal = test system: CAKI-1 renal
A498 renal = test system: A498 renal
CCRF-CEM leukemia = test system: CCRF-CEM leukemia
MOLT-4 leukemia = test system: MOLT-4 leukemia

Row | Structure (SMILES) | growth (HCT-15 colon) [%] | growth (HT29 colon) [%] | growth (SNB-75 CNS) [%] | growth (SNB-19 CNS) [%] | growth (U251 CNS) [%] | growth (PC-3 prostate) [%] | growth (SK-MEL-5 melanoma) [%] | growth (UACC-62 melanoma) [%] | growth (LOX IMVI melanoma) [%] | growth (SK-MEL-28 melanoma) [%] | growth (SK-MEL-2 melanoma) [%] | growth (EKVX NSCLC) [%] | growth (SN12C renal) [%] | growth (UO-31 renal) [%] | growth (TK-10 renal) [%] | growth (ACHN renal) [%] | growth (CAKI-1 renal) | growth (A498 renal) [%] | growth (CCRF-CEM leukemia) [%] | growth (MOLT-4 leukemia) [%]
1 | NC(=O)NS(=O)(=O)c1ccc(N2N=C(C(F)(F)F)CC2c2cc(C(F)(F)F)cc(C(F)(F)F)c2)cc1 (stereo not drawn) | 62.9 | 70.4 | 68.1 | 85 | 74.6 | 16.2 | 75.5 | 82.7 | 78.6 | 84.8 | 11.2 | 58.5 | 83.5 | 49.6 | 85.6 | 80.7 | 78.9% | 70.1 | 37.4 | 43.2
2 | Cc1ccc(C(=O)Cc2ccccc2)c(O)c1 | 102 | 110 | 97.8 | 95.4 | 98.9 | 99.8 | 108 | 90.4 | 98 | 117 | 101 | 99.4 | 94.8 | 86.4 | 104 | 102 | 95% | 79.3 |  | 92.3
3 | CCN(CC)c1ccc(N=C2C=CC(=O)C=C2NC(C)=O)cc1 | 90.3 | 104 | 96.7 | 116 | 87.9 | 83.6 | 88.5 | 93.2 | 80.8 | 127 | 98.6 | 106 | 97.5 | 71 | 95.9 | 83.7 | 105% | 82.1 | 87.6 | 99.5
4 | O=C1Nc2ccc(Cl)cc2[C@@](C#CC2CC2)(C(F)(F)F)O1 | 82.9 | 86.6 | 114 | 103 | 92 | 92.9 | 78 | 70 | 85.5 | 109 | 95.5 | 112 | 85.8 | 116 | 106 | 88.6 | 91.4% | 106 | 87.4 | 74.1
5 | Clc1ccc(C2c3ccccc3-c3nccn32)c(Cl)c1 (stereo not drawn) | 72.1 | 77.9 | 83.1 | 88.8 | 86.3 | 64.2 | 47.3 | 73.2 | 76.5 | 112 | 80.7 | 60 | 85.4 | 80.1 | 81.3 | 89.7 | -12% (active) | 90.3 |  | 65.6
6 | NC(=N\N=C/Cc1ccccc1)/C(N)=N\N=C\Cc1ccccc1 | 94.9 | 120 | 98.5 | 96.6 | 106 | 101 | 107 | 96.1 | 96.8 | 120 | 108 | 110 | 102 | 91.2 | 110 | 94.8 | 102% | 90.1 | 95.8 | 100
